PubChem BioAssay (NCI)
Where “and” joins values, the source holds several entries; their conditions need not be identical. Identical values can stand only once. The panel holds about 79,000 compounds, 15% with a hit somewhere; the sample as a whole holds those more often. The source holds several records for some structures; these can differ, active in one and inactive in another. Calls of active or inactive are those of the source. Rule as the data show it: active = growth inhibition above about 70%; inactive = the rest.

How the values were obtained:
[1] = NCI Yeast Anticancer Drug Screen. Data for the wt1 strain (AID 149);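 also: 0% = growth of vehicle-treated wt1 cultures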; conditions: S. cerevisiae wt1 strain (SPY 50644) growth inhibition, stronger effect = higher value
In short: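 wt1 yeast, compound-treated; % growth inhibition vs vehicle control.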

[2] = NCI Yeast Anticancer Drug Screen. Data for the rad50EPP+ strain (AID 151);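 also: 0% = growth of vehicle-treated control cultures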; conditions: S. cerevisiae rad50 mutant strain, stronger effect = higher value
In short: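 Yeast strain carrying rad50 alteration (rad50EPP+) exposed to compounds; growth inhibition measured relative to vehicle-treated controls.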

[3] = NCI Yeast Anticancer Drug Screen. Data for the mgt1 strain (AID 153); conditions: S. cerevisiae mgt1 mutant growth inhibition, stronger effect = higher value
In short: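 Yeast mgt1 strain (DNA repair/cell-cycle alteration panel) exposed to compounds; growth inhibition measured relative to vehicle-treated controls.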

[4] = NCI Yeast Anticancer Drug Screen. Data for the rad50 strain (AID 155);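 also: 0% = growth of vehicle-only cultures of the same strain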; conditions: S. cerevisiae rad50 strain growth inhibition, stronger effect = higher value
In short: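 Genetically altered yeast (DNA repair pathway); compound treatment; growth inhibition vs vehicle ctrl.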

[5] = NCI Yeast Anticancer Drug Screen. Data for the mec2-1 strain (AID 157); conditions: S. cerevisiae mec2-1 strain, stronger effect = higher value
In short: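 mec2-1 yeast strain, carrying an alteration in DNA damage repair or cell cycle control, was exposed to compounds; growth inhibition was measured relative to vehicle-treated controls.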

[6] = NCI Yeast Anticancer Drug Screen. Data for the sgs1 mgt1 strain (AID 161);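 also: 0% = growth of cultures given vehicle only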; conditions: S. cerevisiae sgs1 mgt1 strain, stronger effect = higher value
In short: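 Compounds are added to genetically altered yeast, and growth is compared with cultures given vehicle alone to give percent inhibition.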

[7] = NCI Yeast Anticancer Drug Screen. Data for the CLN2oe strain (AID 163);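 also: 0% = growth of vehicle-only control cultures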; conditions: S. cerevisiae CLN2oe strain, stronger effect = higher value
In short: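 Yeast cells carrying a defined cell-cycle control alteration were exposed to test compounds. Growth inhibition was scored against vehicle-treated control cultures.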

[8] = NCI Yeast Anticancer Drug Screen. Data for the cln2 rad14 strain (AID 165);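 also: 0% = growth equal to vehicle treated cultures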; conditions: S. cerevisiae cln2 rad14 strain, stronger effect = higher value
In short: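 Yeast carrying cln2 and rad14 alterations (cell cycle control and DNA damage repair) were exposed to compounds. Growth inhibition was measured against vehicle-treated controls.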

[9] = NCI Yeast Anticancer Drug Screen. Data for the bub3 strain (AID 167); conditions: S. cerevisiae bub3 mutant strain, stronger effect = higher value
In short: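 Yeast carrying a defined mutation is treated with each compound, and growth is compared with that of vehicle-exposed cells to give inhibition.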

[10] = NCI Yeast Anticancer Drug Screen. Data for the wt2 strain (AID 169);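 also: 0% = growth of vehicle-treated yeast cultures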; conditions: S. cerevisiae wt2 strain growth inhibition, stronger effect = higher value
In short: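 Yeast cells were exposed to test compounds, and growth inhibition was measured relative to vehicle-treated controls.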

[11] = NCI Yeast Anticancer Drug Screen. Data for the mlh1 strain (AID 171);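 also: 0% = growth of vehicle-treated control cultures of the same strain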; conditions: S. cerevisiae mlh1 strain growth inhibition, stronger effect = higher value
In short: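 Yeast carrying a defined genetic alteration in DNA damage repair or cell cycle control were exposed to test compounds. Growth inhibition was measured relative to vehicle-treated controls.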

[12] = NCI Yeast Anticancer Drug Screen. Data for the sgs1 strain (AID 173);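 also: 0% = growth of vehicle-only control cultures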; conditions: S. cerevisiae sgs1 mutant, stronger effect = higher value
In short: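 Yeast mutant strains carrying defined defects in DNA damage repair or cell cycle control were exposed to test compounds. Growth inhibition was scored against vehicle-treated controls.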

[13] = NCI Yeast Anticancer Drug Screen. Data for the mlh1 rad18 strain (AID 175); conditions: S. cerevisiae mlh1 rad18 strain growth inhibition, stronger effect = higher value
In short: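 Growth inhibition of the yeast strain was measured after compound exposure and expressed relative to vehicle-treated controls. The strain carries defined defects in DNA damage repair.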

[14] = at 5.0 µM (retest, dose inferred, filed as 0.5)
[15] = at 50.0 µM (retest, dose inferred, filed as 5.0)

Structure (SMILES): COc1ccc(OC)c(/C=C/[N+](=O)[O-])c1
- growth inhibition ([1]; at 1.2 µM): -6% (inactive)
- growth inhibition ([1]; at 3.7 µM): -7% (inactive)
- growth inhibition ([1]; at 11.0 µM): -9% (inactive)
- growth inhibition ([1]; at 33.0 µM): 7% (inactive)
- growth inhibition ([1]; at 100.0 µM): 71% (active)
- growth inhibition ([2]; at 1.2 µM): 29% (inactive)
- growth inhibition ([2]; at 3.7 µM): 59% (inactive)
- growth inhibition ([2]; at 11.0 µM): 74% (active)
- growth inhibition ([2]; at 33.0 µM): 86% (active)
- growth inhibition ([2]; at 100.0 µM): 99% (active)
- growth inhibition ([3]; at 1.2 µM): 0% (inactive)
- growth inhibition ([3]; at 3.7 µM): -2% (inactive)
- growth inhibition ([3]; at 11.0 µM): 2% (inactive)
- growth inhibition ([3]; at 33.0 µM): 23% (inactive)
- growth inhibition ([3]; at 100.0 µM): 100% (active)
- growth inhibition ([4]; at 1.2 µM): 11% (inactive)
- growth inhibition ([4]; at 3.7 µM): 21% (inactive)
- growth inhibition [4, 14]: -83% (inactive) and 19% (inactive)
- growth inhibition ([4]; at 11.0 µM): 48% (inactive)
- growth inhibition ([4]; at 33.0 µM): 86% (active)
- growth inhibition [4, 15]: 86% (active) and 95% (active)
- growth inhibition ([4]; at 50.0 µM): 99.4% (active)
- growth inhibition ([4]; at 100.0 µM): 99% (active)
- growth inhibition ([5]; at 1.2 µM): 1% (inactive)
- growth inhibition ([5]; at 3.7 µM): 2% (inactive)
- growth inhibition [5, 14]: -46% (inactive) and 9% (inactive)
- growth inhibition ([5]; at 11.0 µM): 7% (inactive)
- growth inhibition ([5]; at 33.0 µM): 30% (inactive)
- growth inhibition [5, 15]: -38% (inactive) and 97% (active)
- growth inhibition ([5]; at 50.0 µM): 99.7% (active) and 98.8% (active)
- growth inhibition ([5]; at 100.0 µM): 99% (active)
- growth inhibition [6, 14]: -53% (inactive) and 12% (inactive)
- growth inhibition [6, 15]: 1% (inactive) and 64% (inactive)
- growth inhibition ([6]; at 50.0 µM): 91.3% (active) and 99% (active)
- growth inhibition ([7]; at 1.2 µM): 6% (inactive)
- growth inhibition ([7]; at 3.7 µM): 9% (inactive)
- growth inhibition ([7]; at 11.0 µM): 13% (inactive)
- growth inhibition ([7]; at 33.0 µM): 37% (inactive)
- growth inhibition ([7]; at 100.0 µM): 95% (active)
- growth inhibition [8, 14]: -60% (inactive) and 2% (inactive)
- growth inhibition [8, 15]: -45% (inactive) and 76% (active)
- growth inhibition ([8]; at 50.0 µM): 98.8% (active) and 98.4% (active)
- growth inhibition ([9]; at 1.2 µM): 0% (inactive)
- growth inhibition ([9]; at 3.7 µM): 6% (inactive)
- growth inhibition [9, 14]: -57% (inactive) and 35% (inactive)
- growth inhibition ([9]; at 11.0 µM): 13% (inactive)
- growth inhibition ([9]; at 33.0 µM): 25% (inactive)
- growth inhibition [9, 15]: -33% (inactive) and 79% (active)
- growth inhibition ([9]; at 50.0 µM): 99% (active)
- growth inhibition ([9]; at 100.0 µM): 99% (active)
- growth inhibition ([10]; at 1.2 µM): 0% (inactive)
- growth inhibition ([10]; at 3.7 µM): -1% (inactive)
- growth inhibition ([10]; at 11.0 µM): -2% (inactive)
- growth inhibition ([10]; at 33.0 µM): 15% (inactive)
- growth inhibition ([10]; at 100.0 µM): 85% (active)
- growth inhibition ([11]; at 1.2 µM): 10% (inactive)
- growth inhibition ([11]; at 3.7 µM): -2% (inactive)
- growth inhibition ([11]; at 11.0 µM): 8% (inactive)
- growth inhibition ([11]; at 33.0 µM): 28% (inactive)
- growth inhibition ([11]; at 100.0 µM): 98% (active)
- growth inhibition ([12]; at 1.2 µM): -1% (inactive)
- growth inhibition ([12]; at 3.7 µM): 18% (inactive)
- growth inhibition ([12]; at 11.0 µM): 29% (inactive)
- growth inhibition ([12]; at 33.0 µM): 54% (inactive)
- growth inhibition ([12]; at 100.0 µM): 100% (active)
- growth inhibition [13, 14]: -114% (inactive) and 37% (inactive)
- growth inhibition [13, 15]: -53% (inactive) and 95% (active)
- growth inhibition ([13]; at 50.0 µM): 97.9% (active) and 99.5% (active)
